Measurements as given in publication PMC7862700, “An all-to-all approach to the identification of sequence-specific readers for epigenetic DNA modifications on cytosine”.

Legend:
Test in all cases: DAPPL (digital affinity profiling via proximity ligation, sequencing); 10 mM Tris-HCl pH 7.5, 50 mM NaCl, 1 mM DTT, 4% glycerol, room temperature, 30 min; GST-TFs on glutathione beads, 16-mer random dsDNA library, 0.1% formaldehyde crosslink after washing; high values mean tight binding
Conditions in all cases: protein: recombinant; tags: N-terminal GST; dsDNA, one strand shown
[1] = molecular target: T1, FEV (Homo sapiens, UniProt Q99581 1-238)
T1 sequence: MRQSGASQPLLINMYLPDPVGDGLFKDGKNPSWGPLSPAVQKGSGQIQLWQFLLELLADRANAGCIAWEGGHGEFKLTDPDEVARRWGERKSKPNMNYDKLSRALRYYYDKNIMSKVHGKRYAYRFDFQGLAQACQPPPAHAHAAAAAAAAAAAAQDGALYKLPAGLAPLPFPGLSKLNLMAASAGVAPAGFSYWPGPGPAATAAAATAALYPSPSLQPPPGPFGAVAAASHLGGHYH
Outline: (§1)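 Beads coated with glutathione captured GST-fused human transcription factors that had been expressed in yeast, and the factors were then given DNA barcodes and pooled with a tag-only sample. The pools were incubated with 200 nmole of a random double-stranded 16-mer DNA library in Tris/NaCl/DTT/glycerol buffer for 30 min at room temperature, washed, crosslinked with 0.1% formaldehyde and proximity-ligated with BsaI/T4 ligase at 37 °C for 1 h. PCR amplification and Illumina NextSeq500 sequencing came last. Binding signal is each hexamer's read frequency for a factor divided by its frequency for the tag-only sample.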

[2] = molecular target: ETV5 (Homo sapiens, UniProt P41161 1-510)
Sequence of ETV5 (P41161 whole entry): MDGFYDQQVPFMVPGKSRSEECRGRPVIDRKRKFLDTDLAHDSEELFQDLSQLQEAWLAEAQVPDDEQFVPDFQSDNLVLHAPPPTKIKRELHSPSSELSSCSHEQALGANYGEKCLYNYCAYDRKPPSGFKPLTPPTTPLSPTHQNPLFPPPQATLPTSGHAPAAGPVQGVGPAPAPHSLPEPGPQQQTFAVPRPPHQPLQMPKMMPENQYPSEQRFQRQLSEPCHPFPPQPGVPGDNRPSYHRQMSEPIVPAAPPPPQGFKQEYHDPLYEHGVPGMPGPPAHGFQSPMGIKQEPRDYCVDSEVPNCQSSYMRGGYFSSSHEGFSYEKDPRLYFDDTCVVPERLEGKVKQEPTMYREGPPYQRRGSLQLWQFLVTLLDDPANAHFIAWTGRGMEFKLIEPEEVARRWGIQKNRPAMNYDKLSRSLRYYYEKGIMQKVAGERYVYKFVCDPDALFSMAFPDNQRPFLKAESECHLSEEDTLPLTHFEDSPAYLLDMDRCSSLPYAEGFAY
Outline: as §1

[3] = molecular target: T2, SPIC (Homo sapiens, UniProt Q8N5J4 1-248)
T2 sequence: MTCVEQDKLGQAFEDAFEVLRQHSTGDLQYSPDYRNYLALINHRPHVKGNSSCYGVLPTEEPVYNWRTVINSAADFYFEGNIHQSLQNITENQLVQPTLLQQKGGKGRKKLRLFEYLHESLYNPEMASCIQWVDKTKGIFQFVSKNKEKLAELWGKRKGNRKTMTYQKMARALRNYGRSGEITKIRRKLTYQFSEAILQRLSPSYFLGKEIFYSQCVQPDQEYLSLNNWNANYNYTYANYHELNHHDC
Outline: as §1

[4] = molecular target: ELF4 (Homo sapiens, UniProt Q99607 1-663)
Sequence of ELF4 (Q99607 whole entry): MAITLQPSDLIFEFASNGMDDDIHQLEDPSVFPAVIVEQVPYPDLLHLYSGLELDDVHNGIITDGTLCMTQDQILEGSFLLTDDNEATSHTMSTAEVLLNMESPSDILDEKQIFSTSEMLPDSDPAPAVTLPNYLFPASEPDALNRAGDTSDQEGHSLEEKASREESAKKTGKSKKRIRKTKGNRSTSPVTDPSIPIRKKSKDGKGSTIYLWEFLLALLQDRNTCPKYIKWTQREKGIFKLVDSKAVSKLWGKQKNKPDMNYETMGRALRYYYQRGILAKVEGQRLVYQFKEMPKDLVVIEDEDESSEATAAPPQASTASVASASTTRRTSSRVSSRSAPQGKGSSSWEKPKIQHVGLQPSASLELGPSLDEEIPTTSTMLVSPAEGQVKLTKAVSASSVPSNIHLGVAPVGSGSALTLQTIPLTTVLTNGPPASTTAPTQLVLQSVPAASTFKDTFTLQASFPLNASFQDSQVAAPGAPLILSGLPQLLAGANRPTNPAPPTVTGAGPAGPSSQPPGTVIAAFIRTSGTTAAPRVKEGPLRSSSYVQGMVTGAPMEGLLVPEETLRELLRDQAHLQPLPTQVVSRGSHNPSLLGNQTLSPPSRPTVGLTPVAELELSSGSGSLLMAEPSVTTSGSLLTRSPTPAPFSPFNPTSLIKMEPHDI
Outline: as §1

[5] = molecular target: T3, ELK4 (Homo sapiens, UniProt P28324-2 1-405)
T3 sequence: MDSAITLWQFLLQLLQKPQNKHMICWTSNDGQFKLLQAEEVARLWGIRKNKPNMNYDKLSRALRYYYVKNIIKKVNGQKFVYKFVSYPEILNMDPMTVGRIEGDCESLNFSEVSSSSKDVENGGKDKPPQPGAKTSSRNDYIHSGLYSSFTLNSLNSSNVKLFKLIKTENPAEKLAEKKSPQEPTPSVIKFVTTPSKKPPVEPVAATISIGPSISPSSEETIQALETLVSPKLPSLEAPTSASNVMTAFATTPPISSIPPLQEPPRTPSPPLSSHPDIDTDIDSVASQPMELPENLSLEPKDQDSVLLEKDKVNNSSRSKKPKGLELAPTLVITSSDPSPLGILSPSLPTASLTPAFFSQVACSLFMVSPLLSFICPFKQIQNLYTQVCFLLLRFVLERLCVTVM
Outline: as §1

[6] = molecular target: T4, ETV2 (Homo sapiens, UniProt O00321 1-342)
T4 sequence: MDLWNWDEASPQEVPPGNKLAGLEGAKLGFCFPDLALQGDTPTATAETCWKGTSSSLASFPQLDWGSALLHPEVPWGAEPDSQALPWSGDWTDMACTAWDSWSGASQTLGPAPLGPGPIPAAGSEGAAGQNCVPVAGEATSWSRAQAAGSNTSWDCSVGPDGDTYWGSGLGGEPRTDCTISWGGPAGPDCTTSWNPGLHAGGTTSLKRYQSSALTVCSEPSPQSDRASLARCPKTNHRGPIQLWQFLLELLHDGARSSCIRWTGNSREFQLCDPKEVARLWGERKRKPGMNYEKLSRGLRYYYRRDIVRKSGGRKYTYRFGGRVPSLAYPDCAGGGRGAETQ
Outline: as §1

[7] = molecular target: T5, ELF3 (Homo sapiens, UniProt P78545 1-371)
T5 sequence: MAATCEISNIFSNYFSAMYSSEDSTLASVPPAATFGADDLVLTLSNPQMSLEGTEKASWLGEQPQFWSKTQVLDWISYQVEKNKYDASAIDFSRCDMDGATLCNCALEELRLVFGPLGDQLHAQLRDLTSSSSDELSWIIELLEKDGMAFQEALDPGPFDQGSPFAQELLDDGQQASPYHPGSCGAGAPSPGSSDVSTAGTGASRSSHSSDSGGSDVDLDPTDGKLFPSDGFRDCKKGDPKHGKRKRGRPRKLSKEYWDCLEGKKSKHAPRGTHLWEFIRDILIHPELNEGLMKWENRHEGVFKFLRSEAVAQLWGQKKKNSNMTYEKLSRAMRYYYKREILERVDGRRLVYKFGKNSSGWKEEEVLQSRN
Outline: as §1

[8] = molecular target: ETV1 (Homo sapiens, UniProt P50549 1-477)
Sequence of ETV1 (P50549 whole entry): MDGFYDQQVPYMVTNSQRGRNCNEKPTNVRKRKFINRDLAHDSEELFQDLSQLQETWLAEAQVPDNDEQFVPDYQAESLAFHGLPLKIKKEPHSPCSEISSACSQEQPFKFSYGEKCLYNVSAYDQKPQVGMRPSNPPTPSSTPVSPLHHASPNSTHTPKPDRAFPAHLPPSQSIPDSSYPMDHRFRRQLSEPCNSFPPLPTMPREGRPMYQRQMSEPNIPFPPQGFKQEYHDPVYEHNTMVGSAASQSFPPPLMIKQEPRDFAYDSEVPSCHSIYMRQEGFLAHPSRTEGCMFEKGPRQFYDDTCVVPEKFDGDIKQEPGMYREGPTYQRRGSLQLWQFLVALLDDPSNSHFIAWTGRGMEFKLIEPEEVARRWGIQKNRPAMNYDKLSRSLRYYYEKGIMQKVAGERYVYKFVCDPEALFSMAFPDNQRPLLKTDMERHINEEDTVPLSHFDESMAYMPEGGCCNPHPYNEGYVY
Outline: as §1

[9] = molecular target: T6, ERF (Homo sapiens, UniProt P50548 1-548)
T6 sequence: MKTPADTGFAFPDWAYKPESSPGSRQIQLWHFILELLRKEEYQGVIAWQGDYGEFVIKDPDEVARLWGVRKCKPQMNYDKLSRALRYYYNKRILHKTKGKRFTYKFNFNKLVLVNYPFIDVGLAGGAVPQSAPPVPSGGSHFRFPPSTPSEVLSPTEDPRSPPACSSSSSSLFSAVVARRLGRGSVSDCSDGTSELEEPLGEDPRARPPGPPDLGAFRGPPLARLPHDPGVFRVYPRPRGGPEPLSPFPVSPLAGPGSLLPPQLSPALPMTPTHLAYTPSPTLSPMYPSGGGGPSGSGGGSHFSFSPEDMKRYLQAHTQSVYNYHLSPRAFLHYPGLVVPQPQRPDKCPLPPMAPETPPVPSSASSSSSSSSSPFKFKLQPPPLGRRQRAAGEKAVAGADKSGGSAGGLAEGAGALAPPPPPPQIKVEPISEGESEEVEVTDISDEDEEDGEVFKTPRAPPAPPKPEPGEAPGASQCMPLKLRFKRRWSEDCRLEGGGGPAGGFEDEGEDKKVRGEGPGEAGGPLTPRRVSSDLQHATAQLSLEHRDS
Outline: as §1

[10] = molecular target: T7, ETV3L (Homo sapiens, UniProt Q6ZN32 1-361)
T7 sequence: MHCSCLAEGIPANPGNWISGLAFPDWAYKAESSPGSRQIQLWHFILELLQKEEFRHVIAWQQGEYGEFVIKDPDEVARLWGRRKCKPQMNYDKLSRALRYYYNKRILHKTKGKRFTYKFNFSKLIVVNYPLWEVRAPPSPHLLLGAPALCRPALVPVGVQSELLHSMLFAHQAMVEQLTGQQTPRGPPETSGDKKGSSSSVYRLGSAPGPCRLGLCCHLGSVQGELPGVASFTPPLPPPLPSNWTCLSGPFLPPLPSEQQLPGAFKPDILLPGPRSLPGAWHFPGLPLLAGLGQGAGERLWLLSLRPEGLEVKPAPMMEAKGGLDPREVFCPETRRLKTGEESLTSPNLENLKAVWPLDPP
Outline: as §1

[11] = molecular target: T8, ETS2 (Homo sapiens, UniProt P15036 1-469)
T8 sequence: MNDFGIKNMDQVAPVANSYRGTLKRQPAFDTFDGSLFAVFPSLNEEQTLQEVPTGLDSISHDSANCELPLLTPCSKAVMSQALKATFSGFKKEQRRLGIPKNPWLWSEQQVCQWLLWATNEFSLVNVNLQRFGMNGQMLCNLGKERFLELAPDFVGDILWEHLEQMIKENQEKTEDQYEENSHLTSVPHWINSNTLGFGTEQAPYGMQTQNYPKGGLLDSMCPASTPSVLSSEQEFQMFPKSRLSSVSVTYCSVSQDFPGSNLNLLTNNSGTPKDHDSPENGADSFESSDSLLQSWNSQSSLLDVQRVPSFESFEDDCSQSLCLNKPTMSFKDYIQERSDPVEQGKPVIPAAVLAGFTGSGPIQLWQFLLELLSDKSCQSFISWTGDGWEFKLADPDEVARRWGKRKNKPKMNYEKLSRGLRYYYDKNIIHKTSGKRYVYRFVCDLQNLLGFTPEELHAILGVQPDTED
Outline: as §1

[12] = molecular target: T9, SPDEF (Homo sapiens, UniProt O95238 1-335)
T9 sequence: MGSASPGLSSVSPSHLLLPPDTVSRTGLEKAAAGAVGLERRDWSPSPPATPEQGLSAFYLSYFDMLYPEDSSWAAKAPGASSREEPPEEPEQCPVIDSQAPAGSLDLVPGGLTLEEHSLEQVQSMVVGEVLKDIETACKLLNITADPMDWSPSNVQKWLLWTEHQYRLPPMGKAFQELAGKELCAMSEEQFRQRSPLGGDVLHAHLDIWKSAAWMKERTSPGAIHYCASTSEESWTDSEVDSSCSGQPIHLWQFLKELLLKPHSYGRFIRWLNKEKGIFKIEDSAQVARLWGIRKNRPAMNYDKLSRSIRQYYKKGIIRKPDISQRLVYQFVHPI
Outline: as §1

[13] = molecular target: T10, ETV7 (Homo sapiens, UniProt Q9Y603 1-341)
T10 sequence: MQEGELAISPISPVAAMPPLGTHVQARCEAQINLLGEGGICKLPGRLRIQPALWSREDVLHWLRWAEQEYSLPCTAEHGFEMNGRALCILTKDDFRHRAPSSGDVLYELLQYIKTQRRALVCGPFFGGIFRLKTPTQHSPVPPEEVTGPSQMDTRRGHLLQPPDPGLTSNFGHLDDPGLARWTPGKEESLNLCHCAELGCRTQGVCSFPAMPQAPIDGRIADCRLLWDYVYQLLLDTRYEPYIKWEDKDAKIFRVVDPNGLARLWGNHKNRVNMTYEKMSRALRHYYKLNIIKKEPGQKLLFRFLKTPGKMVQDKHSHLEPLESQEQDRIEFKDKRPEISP
Outline: as §1

[14] = molecular target: T11, ELF5 (Homo sapiens, UniProt Q9UKW6-2 1-255)
T11 sequence: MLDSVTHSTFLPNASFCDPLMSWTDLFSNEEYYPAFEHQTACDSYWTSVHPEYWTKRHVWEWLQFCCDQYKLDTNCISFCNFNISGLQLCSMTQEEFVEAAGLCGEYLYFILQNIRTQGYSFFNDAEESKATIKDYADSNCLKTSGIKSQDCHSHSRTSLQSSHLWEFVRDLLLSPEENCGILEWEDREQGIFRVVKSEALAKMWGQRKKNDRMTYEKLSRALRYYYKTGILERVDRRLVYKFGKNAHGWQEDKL
Outline: as §1

[15] = molecular target: T12, ETV3 (Homo sapiens, UniProt P41162-2 1-143)
T12 sequence: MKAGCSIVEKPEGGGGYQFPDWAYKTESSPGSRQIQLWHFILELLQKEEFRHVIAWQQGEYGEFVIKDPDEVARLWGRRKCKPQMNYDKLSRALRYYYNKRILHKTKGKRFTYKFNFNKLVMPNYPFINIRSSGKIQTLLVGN
Outline: as §1

[16] = molecular target: ETV6 (Homo sapiens, UniProt P41212 1-452)
Sequence of ETV6 (P41212 whole entry): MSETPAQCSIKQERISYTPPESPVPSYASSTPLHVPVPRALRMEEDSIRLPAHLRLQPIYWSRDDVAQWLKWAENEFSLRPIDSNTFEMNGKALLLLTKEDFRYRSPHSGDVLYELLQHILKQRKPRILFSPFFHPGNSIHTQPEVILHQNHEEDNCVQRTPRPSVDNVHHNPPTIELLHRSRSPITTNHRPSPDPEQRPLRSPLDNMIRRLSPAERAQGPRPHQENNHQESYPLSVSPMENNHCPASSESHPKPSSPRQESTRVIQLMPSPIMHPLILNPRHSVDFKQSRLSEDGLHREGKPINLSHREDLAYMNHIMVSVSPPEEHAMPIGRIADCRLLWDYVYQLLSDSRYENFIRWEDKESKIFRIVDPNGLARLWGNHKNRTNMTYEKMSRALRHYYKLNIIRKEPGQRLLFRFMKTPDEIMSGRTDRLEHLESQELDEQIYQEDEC
Outline: as §1

[17] = molecular target: CRX (Homo sapiens, UniProt O43186 1-299)
Sequence of CRX (O43186 whole entry): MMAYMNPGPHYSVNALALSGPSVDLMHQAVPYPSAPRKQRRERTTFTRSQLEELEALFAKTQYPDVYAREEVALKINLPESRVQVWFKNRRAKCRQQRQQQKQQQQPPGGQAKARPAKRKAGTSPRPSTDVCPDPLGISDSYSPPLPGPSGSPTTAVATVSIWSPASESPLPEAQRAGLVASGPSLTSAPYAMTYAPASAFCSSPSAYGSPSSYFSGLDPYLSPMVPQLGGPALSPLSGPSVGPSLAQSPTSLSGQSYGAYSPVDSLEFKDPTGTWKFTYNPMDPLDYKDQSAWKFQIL
Outline: as §1

Row | Sequence | binding signal [1] | binding signal [2] | binding signal [3] | binding signal [4] | binding signal [5] | binding signal [6] | binding signal [7] | binding signal [8] | binding signal [9] | binding signal [10] | binding signal [11] | binding signal [12] | binding signal [13] | binding signal [14] | binding signal [15] | binding signal [16] | binding signal [17]
1 | TGTCCG | 1.61 fold enrichment (6-mer frequency, TF over GST control) | 1.61 fold enrichment (6-mer frequency, TF over GST control) | 1.36 fold enrichment (6-mer frequency, TF over GST control) | 1.41 fold enrichment (6-mer frequency, TF over GST control) | 1.32 fold enrichment (6-mer frequency, TF over GST control) | 1.29 fold enrichment (6-mer frequency, TF over GST control) | 1.48 fold enrichment (6-mer frequency, TF over GST control) | 1.6 fold enrichment (6-mer frequency, TF over GST control) | 1.31 fold enrichment (6-mer frequency, TF over GST control) | 1.4 fold enrichment (6-mer frequency, TF over GST control) | 1.52 fold enrichment (6-mer frequency, TF over GST control) | 1.8 fold enrichment (6-mer frequency, TF over GST control) | 1.51 fold enrichment (6-mer frequency, TF over GST control) | 1.62 fold enrichment (6-mer frequency, TF over GST control) | 1.6 fold enrichment (6-mer frequency, TF over GST control) | 1.55 fold enrichment (6-mer frequency, TF over GST control) | –
2 | ACCGCT | 1.17 fold enrichment (6-mer frequency, TF over GST control) | 1.1 fold enrichment (6-mer frequency, TF over GST control) | 1.13 fold enrichment (6-mer frequency, TF over GST control) | 1.14 fold enrichment (6-mer frequency, TF over GST control) | 1.18 fold enrichment (6-mer frequency, TF over GST control) | 1.07 fold enrichment (6-mer frequency, TF over GST control) | 1.19 fold enrichment (6-mer frequency, TF over GST control) | – | 1.21 fold enrichment (6-mer frequency, TF over GST control) | 1.12 fold enrichment (6-mer frequency, TF over GST control) | 1.1 fold enrichment (6-mer frequency, TF over GST control) | 1.06 fold enrichment (6-mer frequency, TF over GST control) | 1.13 fold enrichment (6-mer frequency, TF over GST control) | 1.05 fold enrichment (6-mer frequency, TF over GST control) | 1.04 fold enrichment (6-mer frequency, TF over GST control) | 1.15 fold enrichment (6-mer frequency, TF over GST control) | 1.01 fold enrichment (6-mer frequency, TF over GST control)
